For 38 molecules, binding signal results are on record in publication PMC9911399, “Two distinct binding modes provide the RNA-binding protein RbFox with extraordinary sequence specificity”.

B1: CGUUCGA (DNA:RNA)
RNA: GGGAGACCGGAAUUCAGAUUGUCCCGUUCGAUUAAAUCCCGUCGUAGCCACCA
DNA 1: CAATCTGAATTCCGGTCTCCC
DNA 2: TGGTGGCTACGACGGGATT
B2: AUUUAUA (DNA:RNA)
RNA: B1 RNA with C25A, G26U, C29A, G30U
DNA 1: CAATCTGAATTCCGGTCTCCC
DNA 2: TGGTGGCTACGACGGGATT
B3: AGUACGU (DNA:RNA)
RNA: B1 RNA with C25A, U28A, A31U
DNA 1: CAATCTGAATTCCGGTCTCCC
DNA 2: TGGTGGCTACGACGGGATT
B4: GUUGUCC (DNA:RNA)
RNA: B1 RNA with C25G, G26U, U28G, C29U, G30C, A31C
DNA 1: CAATCTGAATTCCGGTCTCCC
DNA 2: TGGTGGCTACGACGGGATT
B5: UGGGCAG (DNA:RNA)
RNA: B1 RNA with C25U, U27G, U28G, G30A, A31G
DNA 1: CAATCTGAATTCCGGTCTCCC
DNA 2: TGGTGGCTACGACGGGATT
B6: UGGCAGU (DNA:RNA)
RNA: B1 RNA with C25U, U27G, U28C, C29A, A31U
DNA 1: CAATCTGAATTCCGGTCTCCC
DNA 2: TGGTGGCTACGACGGGATT
B7: CUGGCAG (DNA:RNA)
RNA: B1 RNA with G26U, U27G, U28G, G30A, A31G
DNA 1: CAATCTGAATTCCGGTCTCCC
DNA 2: TGGTGGCTACGACGGGATT
B8: CUGGCAC (DNA:RNA)
RNA: B1 RNA with G26U, U27G, U28G, G30A, A31C
DNA 1: CAATCTGAATTCCGGTCTCCC
DNA 2: TGGTGGCTACGACGGGATT
B9: UGGCACU (DNA:RNA)
RNA: B1 RNA with C25U, U27G, U28C, C29A, G30C, A31U
DNA 1: CAATCTGAATTCCGGTCTCCC
DNA 2: TGGTGGCTACGACGGGATT
B10: UGGGCAC (DNA:RNA)
RNA: B1 RNA with C25U, U27G, U28G, G30A, A31C
DNA 1: CAATCTGAATTCCGGTCTCCC
DNA 2: TGGTGGCTACGACGGGATT
B11: CCGCAGU (DNA:RNA)
RNA: B1 RNA with G26C, U27G, U28C, C29A, A31U
DNA 1: CAATCTGAATTCCGGTCTCCC
DNA 2: TGGTGGCTACGACGGGATT
B12: AACCGUA (DNA:RNA)
RNA: B1 RNA with C25A, G26A, U27C, U28C, C29G, G30U
DNA 1: CAATCTGAATTCCGGTCTCCC
DNA 2: TGGTGGCTACGACGGGATT
B13: CGCCCCG (DNA:RNA)
RNA: B1 RNA with U27C, U28C, G30C, A31G
DNA 1: CAATCTGAATTCCGGTCTCCC
DNA 2: TGGTGGCTACGACGGGATT
B14: UUGCACU (DNA:RNA)
RNA: GGGAGACCGGAAUUCAGAUUGUCCUUGCACUUUAAAUCCCGUCGUAGCCACCA
DNA 1: CAATCTGAATTCCGGTCTCCC
DNA 2: TGGTGGCTACGACGGGATT
B15: GGGAUAU (DNA:RNA)
RNA: B14 RNA with U25G, U26G, C28A, A29U, C30A
DNA 1: CAATCTGAATTCCGGTCTCCC
DNA 2: TGGTGGCTACGACGGGATT
B16: UAAGUGG (DNA:RNA)
RNA: B1 RNA with C25U, G26A, U27A, U28G, C29U, A31G
DNA 1: CAATCTGAATTCCGGTCTCCC
DNA 2: TGGTGGCTACGACGGGATT
B17: GUUAAGA (DNA:RNA)
RNA: B1 RNA with C25G, G26U, U28A, C29A
DNA 1: CAATCTGAATTCCGGTCTCCC
DNA 2: TGGTGGCTACGACGGGATT
B18: CUGGUCU (DNA:RNA)
RNA: B14 RNA with U25C, C28G, A29U
DNA 1: CAATCTGAATTCCGGTCTCCC
DNA 2: TGGTGGCTACGACGGGATT
B19: GUGGGUC (DNA:RNA)
RNA: B14 RNA with U25G, C28G, A29G, C30U, U31C
DNA 1: CAATCTGAATTCCGGTCTCCC
DNA 2: TGGTGGCTACGACGGGATT
B20: UGGGGUC (DNA:RNA)
RNA: B14 RNA with U26G, C28G, A29G, C30U, U31C
DNA 1: CAATCTGAATTCCGGTCTCCC
DNA 2: TGGTGGCTACGACGGGATT
B21: UGGGUCU (DNA:RNA)
RNA: B14 RNA with U26G, C28G, A29U
DNA 1: CAATCTGAATTCCGGTCTCCC
DNA 2: TGGTGGCTACGACGGGATT
B22: UGGUCUU (DNA:RNA)
RNA: B1 RNA with C25U, U27G, G30U, A31U
DNA 1: CAATCTGAATTCCGGTCTCCC
DNA 2: TGGTGGCTACGACGGGATT
B23: CUGGGUC (DNA:RNA)
RNA: B14 RNA with U25C, C28G, A29G, C30U, U31C
DNA 1: CAATCTGAATTCCGGTCTCCC
DNA 2: TGGTGGCTACGACGGGATT
B24: CAUUGUG (DNA:RNA)
RNA: B1 RNA with G26A, C29G, G30U, A31G
DNA 1: CAATCTGAATTCCGGTCTCCC
DNA 2: TGGTGGCTACGACGGGATT
B25: GGUCGAG (DNA:RNA)
RNA: B1 RNA with C25G, U28C, C29G, G30A, A31G
DNA 1: CAATCTGAATTCCGGTCTCCC
DNA 2: TGGTGGCTACGACGGGATT
B26: AGGUCCC (DNA:RNA)
RNA: B1 RNA with C25A, U27G, G30C, A31C
DNA 1: CAATCTGAATTCCGGTCTCCC
DNA 2: TGGTGGCTACGACGGGATT
B27: UGUUUGU (DNA:RNA)
RNA: B1 RNA with C25U, C29U, A31U
DNA 1: CAATCTGAATTCCGGTCTCCC
DNA 2: TGGTGGCTACGACGGGATT
B28: UGUUUGA (DNA:RNA)
RNA: B1 RNA with C25U, C29U
DNA 1: CAATCTGAATTCCGGTCTCCC
DNA 2: TGGTGGCTACGACGGGATT
B29: UGUUUUU (DNA:RNA)
RNA: B1 RNA with C25U, C29U, G30U, A31U
DNA 1: CAATCTGAATTCCGGTCTCCC
DNA 2: TGGTGGCTACGACGGGATT
B30: UGUCGUU (DNA:RNA)
RNA: B14 RNA with U26G, G27U, A29G, C30U
DNA 1: CAATCTGAATTCCGGTCTCCC
DNA 2: TGGTGGCTACGACGGGATT
B31: UGCUGUG (DNA:RNA)
RNA: B1 RNA with C25U, U27C, C29G, G30U, A31G
DNA 1: CAATCTGAATTCCGGTCTCCC
DNA 2: TGGTGGCTACGACGGGATT
B32: CGUUUGA (DNA:RNA)
RNA: B1 RNA with C29U
DNA 1: CAATCTGAATTCCGGTCTCCC
DNA 2: TGGTGGCTACGACGGGATT
B33: CUGUGUU (DNA:RNA)
RNA: B14 RNA with U25C, C28U, A29G, C30U
DNA 1: CAATCTGAATTCCGGTCTCCC
DNA 2: TGGTGGCTACGACGGGATT
B34: UGUGUUG (DNA:RNA)
RNA: B1 RNA with C25U, U28G, C29U, G30U, A31G
DNA 1: CAATCTGAATTCCGGTCTCCC
DNA 2: TGGTGGCTACGACGGGATT
B35: UGUGUGU (DNA:RNA)
RNA: B1 RNA with C25U, U28G, C29U, A31U
DNA 1: CAATCTGAATTCCGGTCTCCC
DNA 2: TGGTGGCTACGACGGGATT
B36: UGUGUUU (DNA:RNA)
RNA: B1 RNA with C25U, U28G, C29U, G30U, A31U
DNA 1: CAATCTGAATTCCGGTCTCCC
DNA 2: TGGTGGCTACGACGGGATT
B37: CCUGCUG (DNA:RNA)
RNA: B1 RNA with G26C, U28G, G30U, A31G
DNA 1: CAATCTGAATTCCGGTCTCCC
DNA 2: TGGTGGCTACGACGGGATT
B38: UGUUAAA (DNA:RNA)
RNA: B1 RNA with C25U, C29A, G30A
DNA 1: CAATCTGAATTCCGGTCTCCC
DNA 2: TGGTGGCTACGACGGGATT

Positions count from the first letter of the chain named. The full ranking holds about 16,000 sequences; the median of “ka relative to ugcaugu” is about 0.0091, and the highest 2% start at about 0.032. The list comes from a sample in which the highest values are over-represented; it also holds similar and randomly drawn sequences.

In the assay the target is T1, RBFOX1 RRM (Homo sapiens, UniProt Q9NWB1 109-208).
T1 sequence: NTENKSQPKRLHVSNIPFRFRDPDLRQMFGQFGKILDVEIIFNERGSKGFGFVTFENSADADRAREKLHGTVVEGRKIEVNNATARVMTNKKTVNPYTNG
The experiment in a line: EMSA; HiTS-Eq, 1 nM pool, 10 min; buffer printed only for the single-RNA assays: 10 mM Tris pH 7.5, 150 mM NaCl, 3.4 mM EDTA, 0.001% NP-40, 30 C. As to conditions: tags: His6 N-terminal (pET28a); label: 5' 32P. Put shortly: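 Purified wild-type or mutant RbFox RRM at increasing concentrations was equilibrated with 1 nM of 5′-radiolabelled RNA carrying 7 randomized nucleotides for 10 min in 50 µL. Unbound RNA was separated by 8% native PAGE and sequenced. Relative association constants came from read-count changes of each RNA species compared with the control reaction, normalised to the cognate motif.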
Background: A gel shift assay detects complexes by their altered migration in electrophoresis.
Regarding B1, the binding signal is 0.0138 KA relative to UGCAUGU.
The same measure for B2: 0.00157 KA relative to UGCAUGU; for B3: 0.00915 KA relative to UGCAUGU; for B4: 0.0202 KA relative to UGCAUGU.
B5: the binding signal is 0.0337 KA relative to UGCAUGU.
The same measure for B6: 0.0192 KA relative to UGCAUGU; for B7: 0.0227 KA relative to UGCAUGU; for B8: 0.0183 KA relative to UGCAUGU.
The same measure for B9: 0.0174 KA relative to UGCAUGU.
The same measure for B10: 0.0337 KA relative to UGCAUGU.
On to B11, for which the binding signal is 0.00716 KA relative to UGCAUGU.
The same measure for B12: 0.00191 KA relative to UGCAUGU; for B13: 0.007 KA relative to UGCAUGU; for B14: 0.021 KA relative to UGCAUGU.
In the case of B15 it was 0.0263 KA relative to UGCAUGU.
The same measure for B16: 0.00934 KA relative to UGCAUGU; for B17: 0.012 KA relative to UGCAUGU.
B18: the binding signal was 0.0225 KA relative to UGCAUGU.
In the case of B19 it was 0.0192 KA relative to UGCAUGU; in that of B20, 0.0387 KA relative to UGCAUGU.
In the case of B21 it was 0.0375 KA relative to UGCAUGU; in that of B22, 0.0179 KA relative to UGCAUGU.
Regarding B23, the binding signal was 0.0291 KA relative to UGCAUGU.
Consider B24, for which the binding signal was 0.0157 KA relative to UGCAUGU.
The same measure for B25: 0.0142 KA relative to UGCAUGU; for B26: 0.00339 KA relative to UGCAUGU; for B27: 0.0434 KA relative to UGCAUGU.
Take B28: the binding signal is 0.0341 KA relative to UGCAUGU.
In the case of B29 it was 0.0221 KA relative to UGCAUGU.
The same measure for B30: 0.021 KA relative to UGCAUGU.
The same measure for B31: 0.0347 KA relative to UGCAUGU.
B32: the binding signal is 0.0182 KA relative to UGCAUGU.
In the case of B33 it was 0.0207 KA relative to UGCAUGU.
The same measure for B34: 0.0299 KA relative to UGCAUGU.
The same measure for B35: 0.0346 KA relative to UGCAUGU; for B36: 0.0186 KA relative to UGCAUGU; for B37: 0.0192 KA relative to UGCAUGU.
B38: the binding signal was 0.0109 KA relative to UGCAUGU.
